Test results reported in PubChem BioAssay AID2061166 (Soto Lab, Mitchell Center for Alzheimers Disease and …, 2025).
Activity calls are given as the source filed them.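 Rule for the calls: active = mean tau seeding fluorescence area under 1% of vehicle, meaning inhibition above a set limit; inactive = the rest.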

Target: Microtubule-associated protein tau (Homo sapiens) (UniProt P10636)
Test: blockers of AD brain-seeded tau fibril growth – biochemical, seed amplification, ThT fluorescence, primary screen (AID 2061166)
Conditions: Recombinant tau seeded by AD brain, ThT fluorescence AUC; at 100 µM; hits give high values

Sequence of Microtubule-associated protein tau (Homo sapiens) (P10636 whole entry, looked up): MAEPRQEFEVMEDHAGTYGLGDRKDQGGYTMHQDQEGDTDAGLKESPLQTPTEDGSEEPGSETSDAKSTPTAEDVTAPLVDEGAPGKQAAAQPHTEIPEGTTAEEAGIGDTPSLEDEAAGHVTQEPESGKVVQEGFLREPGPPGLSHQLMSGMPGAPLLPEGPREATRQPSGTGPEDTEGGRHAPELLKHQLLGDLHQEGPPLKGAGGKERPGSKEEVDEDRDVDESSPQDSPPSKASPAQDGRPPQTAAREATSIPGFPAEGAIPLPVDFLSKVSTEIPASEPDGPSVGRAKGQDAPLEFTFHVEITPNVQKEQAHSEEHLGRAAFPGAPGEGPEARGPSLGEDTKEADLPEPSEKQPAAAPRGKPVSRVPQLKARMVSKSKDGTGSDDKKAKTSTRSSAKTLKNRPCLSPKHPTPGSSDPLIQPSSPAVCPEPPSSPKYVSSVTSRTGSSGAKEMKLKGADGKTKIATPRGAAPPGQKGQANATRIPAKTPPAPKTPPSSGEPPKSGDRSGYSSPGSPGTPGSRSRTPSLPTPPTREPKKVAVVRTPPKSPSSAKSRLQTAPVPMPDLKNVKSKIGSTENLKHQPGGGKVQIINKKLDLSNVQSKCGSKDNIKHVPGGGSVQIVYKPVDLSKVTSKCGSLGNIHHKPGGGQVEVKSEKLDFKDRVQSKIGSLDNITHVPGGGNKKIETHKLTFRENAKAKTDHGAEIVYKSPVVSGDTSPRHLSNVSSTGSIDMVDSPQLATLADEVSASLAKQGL

Row | Structure (SMILES) | inhibition
1 | Oc1ccc(/C=C/c2cc(O)cc(O)c2)cc1 | 16.9% (inactive)
2 | COC1C(=O)C2(C)C(OC)CC3OCC3(OC(C)=O)C2C(OC(=O)c2ccccc2)C2(O)CC(OC(=O)C(O)C(NC(=O)OC(C)(C)C)c3ccccc3)C(C)=C1C2(C)C (stereo not drawn) | 10.4% (inactive)
3 | CCc1cc(C(N)=S)ccn1 | 40.9% (inactive)
4 | CC1COc2c(N3CCN(C)CC3)c(F)cc3c(=O)c(C(=O)O)cn1c23 (stereo not drawn) | -27.6% (inactive)
5 | Nc1cccc2c1C(=O)N(C1CCC(=O)NC1=O)C2=O (stereo not drawn) | 16.4% (inactive)
6 | Cc1c(C(=O)NN2CCCCC2)nn(-c2ccc(Cl)cc2Cl)c1-c1ccc(Cl)cc1 | 50.7% (inactive)
7 | Cn1cnc2c(F)c(Nc3ccc(Br)cc3Cl)c(C(=O)NOCCO)cc21 | -4.66% (inactive)
8 | CNC(=O)c1cc(Oc2ccc(NC(=O)Nc3ccc(Cl)c(C(F)(F)F)c3)cc2)ccn1 | -11% (inactive)
9 | CCc1c2c(nc3ccc(OC(=O)N4CCC(N5CCCCC5)CC4)cc13)-c1cc3c(c(=O)n1C2)COC(=O)C3(O)CC (stereo not drawn) | 46.1% (inactive)
10 | Brc1cccc(-c2cc(-c3ccc4c(c3)OCO4)[nH]n2)c1 | -25.9% (inactive)
11 | CN=c1ccc2nc3ccc(N)cc3sc-2c1 | 100% (active)
12 | Nc1nc2[nH]cc(CCc3ccc(C(=O)NC(CCC(=O)O)C(=O)O)cc3)c2c(=O)[nH]1 (stereo not drawn) | 15.2% (inactive)
13 | COc1ccc(Cc2cnc(N)nc2N)cc1OC | 37.1% (inactive)
14 | CN(C)CCC=C1c2ccccc2CCc2ccccc21 | 13.9% (inactive)
15 | COc1ccc2[nH]cc(CCNC(C)=O)c2c1 | -15.9% (inactive)
16 | NC(=O)NO | -49.7% (inactive)
17 | CCN(CC)CCCC(C)Nc1c2ccc(Cl)cc2nc2ccc(OC)cc12 (stereo not drawn) | 72.2% (inactive)

Row | Structure (SMILES) | inhibition
18 | CC1(O)Cc2oc3cc(O)c(O)c(C(=O)O)c3c(=O)c2CO1 (stereo not drawn) | 33.4% (inactive)
19 | CC(=O)c1c(O)c(C)c(O)c2c1OC1=CC(=O)C(C(C)=O)C(=O)C12C (stereo not drawn) | 21.4% (inactive)
20 | CCc1nc(N)nc(N)c1-c1ccc(Cl)cc1 | -7.97% (inactive)
21 | Clc1cccc(Cl)c1NC1=NCCN1 | -11.7% (inactive)
22 | C#Cc1cccc(Nc2ncnc3cc(OCCOC)c(OCCOC)cc23)c1 | -11.4% (inactive)
23 | O=C(OC1CN2CCC1CC2)N1CCc2ccccc2C1c1ccccc1 (stereo not drawn) | -37.8% (inactive)
24 | CCN(C(=O)c1c(O)c2c(Cl)cccc2n(C)c1=O)c1ccccc1 | 20% (inactive)
25 | CNS(=O)(=O)CCc1ccc2[nH]cc(C3CCN(C)CC3)c2c1 | -30.8% (inactive)
26 | C[N+](C)(C)CCO | 13.4% (inactive)
27 | CN1CC(C(=O)NC2(C)OC3(O)C4CCCN4C(=O)C(Cc4ccccc4)N3C2=O)CC2c3cccc4[nH]cc(c34)CC21 (stereo not drawn) | 34.2% (inactive)
28 | Nc1nc(Cl)nc2c1ncn2C1CC(O)C(CO)O1 (stereo not drawn) | -52.8% (inactive)
29 | CC(=O)Oc1ccccc1C(=O)O | 2.58% (inactive)
30 | C#Cc1cccc(Nc2ncnc3cc4c(cc23)OCCOCCOCCO4)c1 | -14.6% (inactive)
31 | CCCCN1CCCCC1C(=O)Nc1c(C)cccc1C (stereo not drawn) | 7.03% (inactive)
32 | O=C(O)c1ccccc1O | 11.4% (inactive)
33 | CCOC(=O)C1=C(C)NC(C)=C(C(=O)OC)C1c1cccc(Cl)c1Cl (stereo not drawn) | 51.7% (inactive)
